# IL2 activator: qHTS of IL-2 Activators; IL-2 activation reporter assay, cell-based qHTS; stimulated with anti-CD3/CD4/CD28 beads; in transgenic mouse T cells; activation, % (series mostly up to about 46 µM); actives 0.065% (n = 360,000); AID 652025, 2013; in the data active means activation above about 50%; inconclusive means mostly about 30% to 49%
#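 EGFP and DsRed fluorescence is measured by plate cytometry in unstimulated transgenic mouse T cells exposed to compound for 60 minutes, then stimulated 18 hours at 37 degrees C with anti-CD3/anti-CD4 beads plus anti-CD28.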
# NPSR antagonist: qHTS Assay for Antagonists of the Neuropeptide S Receptor: cAMP Signal Transduction; Potency, µM (series often up to 38.3 µM), actives largely listed as inhibitors; CHO-NPSR cells, cAMP TR-FRET, antagonist mode; actives 1% (n = 220,000); further: nearly all actives have a fitted effect of over 50% in size
# ClpP mod: qHTS Assay for Activators of ClpP; ATP-dependent Clp protease proteolytic subunit (Bacillus subtilis (strain 168)), P80244; purified B. subtilis ClpP, FRET peptide cleavage, 20 min; Potency, µM (series often up to 57.5 µM); actives 1.9% (n = 340,000); active means well fitted falling curve with a large enough effect; inconclusive means small, poorly fitted or top-dose-only effect; inactive means no such curve, though single readings can be large or run the other way; further: the source files actives as falling curves though it sought activators and does not explain the sign; nearly all actives have a fitted effect of over 65% in size
#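 ClpP 10 microg/mL final, pH 8 Tris/KCl buffer with BSA, glycerol, Tween-20; compound pinned in; FRET-FV substrate; RT 20 min; Ex320/Em430; ΔFRET vs ADEP 5.8 microM, DMSO, no enzyme.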
# PKM2 activator: qHTS Assay for Activators of Human Muscle isoform 2 Pyruvate Kinase; Pyruvate kinase PKM (Homo sapiens), P14618; purified PKM2, Kinase-Glo ATP luminescence, activation; response scale: 0% is enzyme alone, no compound; Potency, µM (titrated, usually from 57.5 µM), usual class: activators; actives 0.34% (n = 260,000); AID 1631, 2009; further: nearly all actives have a fitted effect of over 55% in size
#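 Purified hPK-M2 (>95%) run at intermediate activity with 0.1 mM ADP and 0.5 mM PEP in 50 mM imidazole pH 7.2, KCl, MgCl2; 1 h room temperature. ATP formed read by Kinase-Glo luminescence; normalized to uninhibited and no-enzyme controls.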
# A number is an active result; – = inactive; ? = inconclusive; · = no result given. Most compounds without a hit are left out; they make up all but 2% or so of the library. Unless noted, the call rests on the fitted dose curve; in most records, active means well fitted curve in the direction sought with a large enough effect; inconclusive means small, poorly fitted or top-dose-only effect, or another doubt; inactive means no such curve, though single readings can be large; an effect the other way counts as inactive or inconclusive.
SMILES,IL2 activator,NPSR antagonist,ClpP mod,PKM2 activator
CCCCc1cc(=O)oc2cc(C)c3c(C)coc3c12,·,·,28.2µM,·
O=C(Oc1ccc(OC(=O)c2ccco2)c(S(=O)(=O)c2ccc(Br)cc2)c1)c1ccco1,–,–,–,4.5µM
CCN(c1ccccc1)C1SC(=O)N(c2ccccc2)C1=O (stereo not drawn),·,·,–,·
CCCCNC(=O)C1CCN(c2nc(C)cc(C)n2)CC1,–,–,–,–
CCCSc1nc(N)c2c3c(sc2n1)CN(C)CC3,–,–,?,–
CCOC(=O)C1CCCN(C(=O)c2ccc3nc(-c4ccccc4)c(-c4ccccc4)nc3c2)C1 (stereo not drawn),–,·,–,·
O=[N+]([O-])c1c(Nc2ccccn2)cc(Cl)c2nonc12,–,10µM,·,–
COC(=O)CSc1nnc(-c2ccc(NS(=O)(=O)c3ccccc3)cc2)o1,–,?,–,25.1µM
CN1CCN(S(=O)(=O)c2ccc3c(c2)OCCO3)CC1,–,–,–,–
CCOC(=O)c1sc(=NC(=O)c2ccc(C)c(C)c2)n(C)c1C,–,–,·,–
CC(=O)Oc1ccc(N2C(=O)C3C4C=CC(CO)(O4)C3C2=O)cc1 (stereo not drawn),–,–,–,?
Cc1ccc(NC(=O)CCCSc2nc3ccccc3[nH]2)cc1,–,–,·,–
O=C1c2ccccc2C(=O)N1CCN1CCc2ccccc21,–,–,–,–
Brc1ccc(OCc2nnnn2-c2ccccc2)cc1,–,–,·,25.1µM
CC(Nc1ccccc1)c1cc(Cl)ccc1O (stereo not drawn),–,–,–,–
CCCC(=O)NCCc1cc2ccc(OC)cc2[nH]c1=O,–,–,–,–
COc1cccc2cc(NC(=O)C3CCCCC3)c(=O)oc12,–,–,35µM,–
Cc1ccc2c(c1)c(N1CCCC1=O)c(C(=O)Nc1ccc(F)cc1F)n2C,·,·,–,·
O=C(O)O,·,–,·,–
COc1ccc(NC(=O)Cn2c(NCC(C)O)nc3ccccc32)cc1Cl (stereo not drawn),–,–,–,–
CCOC(=O)c1cc(-c2ccco2)nc2c1c(C)nn2CCC#N,–,–,?,?
Cc1ccc(/C(C#N)=C\c2ccc(N3CCOCC3)o2)cc1,–,?,–,2.8µM
COc1ccc(C(C)=O)cc1CN1C(=O)NC(CC(C)C)C1=O (stereo not drawn),–,–,–,–
O=C(/C=C/Nc1ccc([N+](=O)[O-])cc1Br)c1cccc2ccccc12,?,–,25.1µM,–
Cc1cc(C)n2nc(C(=O)NCc3ccccc3)cc2n1,–,–,25µM,–
SMILES,IL2 activator,NPSR antagonist,ClpP mod,PKM2 activator
CCCCCc1nc2c(C#N)c(-c3ccc(Cl)cc3)ccn2n1,–,–,28.2µM,–
Cc1ccc(N=Nc2c(N)[nH]n3c(=O)cc(-c4ccccc4)nc23)cc1,–,–,28.2µM,–
COc1ccc(-c2[nH]nc3c2C(c2ccc(OC(=O)N4CCOCC4)cc2)C(C#N)=C(N)O3)cc1 (stereo not drawn),–,12.6µM,–,–
CC(C)C[C@@H]1NC(=O)[C@H](C(C)C)NC(=O)c2cc([N+](=O)[O-])cc(I)c2OCC[C@@H](C(N)=O)NC1=O,–,–,–,–
CCCCCOC(=O)CSc1nnc(-c2ccccc2)c(=O)[nH]1,–,–,–,–
CC(=O)Nc1ccc2c(c1)[nH]c(=O)c1ccccc12,–,·,32µM,·
COc1ccc(N2CCN(C(=O)Cn3c(-c4cccs4)cc4ccccc43)CC2)cc1,·,·,32µM,·
O=C(Cc1cccc(NC(=O)C2CCN(C(=O)C3CCCCC3)CC2)c1)Nc1cccc(C(=O)N2CCCCC2)c1,–,·,–,·
CCCCn1nc(NC(=O)CCC)c2cc3cc(OC)ccc3nc21,–,·,32µM,·

# Compound activity from PubChem.
